Assay in all cases: DAPPL (digital affinity profiling via proximity ligation, sequencing); 10 mM Tris-HCl pH 7.5, 50 mM NaCl, 1 mM DTT, 4% glycerol, room temperature, 30 min; GST-TFs on glutathione beads, 16-mer random dsDNA library, 0.1% formaldehyde crosslink after washing; high values mean tight binding
Test [1] deals with T1, FLI1 (Homo sapiens, UniProt Q01543 1-452).
T1 sequence: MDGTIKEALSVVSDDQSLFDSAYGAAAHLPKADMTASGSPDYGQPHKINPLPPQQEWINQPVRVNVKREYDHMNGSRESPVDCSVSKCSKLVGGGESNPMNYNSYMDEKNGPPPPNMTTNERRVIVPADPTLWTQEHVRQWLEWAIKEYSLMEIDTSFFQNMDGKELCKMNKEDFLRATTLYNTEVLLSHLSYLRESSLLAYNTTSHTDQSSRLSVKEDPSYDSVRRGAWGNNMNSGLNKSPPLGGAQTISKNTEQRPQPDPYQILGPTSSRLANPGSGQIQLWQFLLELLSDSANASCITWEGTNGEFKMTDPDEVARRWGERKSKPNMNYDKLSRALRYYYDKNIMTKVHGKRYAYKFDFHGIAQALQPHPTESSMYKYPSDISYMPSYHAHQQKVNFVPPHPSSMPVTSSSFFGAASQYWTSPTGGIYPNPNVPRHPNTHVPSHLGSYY
To be noted: protein: recombinant; tags: N-terminal GST; dsDNA, one strand shown. An outline of the steps: (§1)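 In yeast, human transcription factors were expressed with a GST fusion, then pulled down on glutathione beads and given DNA barcodes. Pooled with a tag-only sample, they were exposed to 200 nmole of a 16-mer random double-stranded DNA library (Tris/NaCl/DTT/glycerol buffer, room temperature, 30 min), washed, crosslinked with 0.1% formaldehyde, proximity-ligated using BsaI/T4 ligase for 1 h at 37 °C, PCR-amplified and read on an Illumina NextSeq500. Each hexamer's frequency of reads for a factor, divided by the matching frequency for the tag-only sample, gives the binding signal.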

Test [2] deals with T2, ELK1 (Homo sapiens, UniProt P19419 1-428).
T2 sequence: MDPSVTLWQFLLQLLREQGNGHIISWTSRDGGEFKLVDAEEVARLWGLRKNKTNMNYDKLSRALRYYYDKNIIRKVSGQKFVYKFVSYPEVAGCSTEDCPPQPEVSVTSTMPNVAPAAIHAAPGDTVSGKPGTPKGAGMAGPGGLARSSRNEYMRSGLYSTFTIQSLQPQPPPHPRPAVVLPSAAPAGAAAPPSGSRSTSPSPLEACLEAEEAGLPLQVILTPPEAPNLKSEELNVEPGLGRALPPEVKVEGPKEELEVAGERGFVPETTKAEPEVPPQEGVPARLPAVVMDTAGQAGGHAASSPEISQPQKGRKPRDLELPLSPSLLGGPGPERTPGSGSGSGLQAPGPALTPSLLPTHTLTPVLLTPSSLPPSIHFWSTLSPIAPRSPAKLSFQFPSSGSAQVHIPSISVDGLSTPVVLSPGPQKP
To be noted: protein: recombinant; tags: N-terminal GST; dsDNA, one strand shown. An outline of the steps: as §1

For test [3], the target named is T3, GABPA (Homo sapiens, UniProt Q06546 1-454).
T3 sequence: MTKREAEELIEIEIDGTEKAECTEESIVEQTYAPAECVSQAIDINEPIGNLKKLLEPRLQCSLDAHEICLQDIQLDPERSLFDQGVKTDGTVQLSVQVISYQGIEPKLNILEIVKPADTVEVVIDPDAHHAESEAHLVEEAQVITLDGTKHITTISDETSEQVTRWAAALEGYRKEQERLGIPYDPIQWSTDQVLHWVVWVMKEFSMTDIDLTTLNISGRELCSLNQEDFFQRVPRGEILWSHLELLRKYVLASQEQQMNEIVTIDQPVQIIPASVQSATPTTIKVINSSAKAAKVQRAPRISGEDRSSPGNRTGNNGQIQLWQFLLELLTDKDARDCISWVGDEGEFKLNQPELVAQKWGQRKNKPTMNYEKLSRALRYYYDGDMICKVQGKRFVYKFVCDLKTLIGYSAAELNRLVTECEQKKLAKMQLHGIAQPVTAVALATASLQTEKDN
To be noted: protein: recombinant; tags: N-terminal GST; dsDNA, one strand shown. An outline of the steps: as §1

Test [4] deals with T4, ERG (Homo sapiens, UniProt P11308 1-479).
T4 sequence: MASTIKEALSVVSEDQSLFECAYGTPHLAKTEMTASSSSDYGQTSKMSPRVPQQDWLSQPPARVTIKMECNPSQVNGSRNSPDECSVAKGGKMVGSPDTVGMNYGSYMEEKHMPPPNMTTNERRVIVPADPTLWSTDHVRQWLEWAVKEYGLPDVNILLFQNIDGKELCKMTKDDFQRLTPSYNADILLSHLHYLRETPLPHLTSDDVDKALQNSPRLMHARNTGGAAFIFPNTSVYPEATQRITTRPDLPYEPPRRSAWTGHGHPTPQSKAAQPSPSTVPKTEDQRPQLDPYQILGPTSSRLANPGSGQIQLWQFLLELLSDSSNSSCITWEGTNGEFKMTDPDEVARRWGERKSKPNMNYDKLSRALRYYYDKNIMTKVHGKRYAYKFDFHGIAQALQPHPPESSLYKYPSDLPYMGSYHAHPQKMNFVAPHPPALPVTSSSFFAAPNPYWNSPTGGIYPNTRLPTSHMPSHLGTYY
To be noted: protein: recombinant; tags: N-terminal GST; dsDNA, one strand shown. In a few lines: as §1

The target of test [5] is ELF1 (Homo sapiens, UniProt P32519 1-619). To be noted: protein: recombinant; tags: N-terminal GST; dsDNA, one strand shown. In a few lines: as §1
ELF1, sequence (P32519 whole entry): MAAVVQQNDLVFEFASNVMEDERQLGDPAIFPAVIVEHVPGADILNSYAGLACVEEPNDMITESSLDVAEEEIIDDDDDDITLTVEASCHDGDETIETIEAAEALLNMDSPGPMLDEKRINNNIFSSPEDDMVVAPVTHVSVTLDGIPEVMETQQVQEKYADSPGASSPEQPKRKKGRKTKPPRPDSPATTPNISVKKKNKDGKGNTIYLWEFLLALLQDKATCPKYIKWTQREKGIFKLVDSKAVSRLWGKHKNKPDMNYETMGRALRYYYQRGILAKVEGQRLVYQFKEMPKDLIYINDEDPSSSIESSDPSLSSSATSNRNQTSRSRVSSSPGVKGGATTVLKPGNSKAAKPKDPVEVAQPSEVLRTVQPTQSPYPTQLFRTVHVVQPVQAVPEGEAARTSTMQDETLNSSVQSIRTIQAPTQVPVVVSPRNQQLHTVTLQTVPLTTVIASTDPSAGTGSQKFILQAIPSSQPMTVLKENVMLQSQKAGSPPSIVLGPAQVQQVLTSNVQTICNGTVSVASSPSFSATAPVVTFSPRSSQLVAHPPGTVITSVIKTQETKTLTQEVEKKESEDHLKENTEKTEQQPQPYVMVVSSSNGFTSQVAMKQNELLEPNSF
Test [6] deals with T5, EHF (Homo sapiens, UniProt Q9NZC4 1-300).
T5 sequence: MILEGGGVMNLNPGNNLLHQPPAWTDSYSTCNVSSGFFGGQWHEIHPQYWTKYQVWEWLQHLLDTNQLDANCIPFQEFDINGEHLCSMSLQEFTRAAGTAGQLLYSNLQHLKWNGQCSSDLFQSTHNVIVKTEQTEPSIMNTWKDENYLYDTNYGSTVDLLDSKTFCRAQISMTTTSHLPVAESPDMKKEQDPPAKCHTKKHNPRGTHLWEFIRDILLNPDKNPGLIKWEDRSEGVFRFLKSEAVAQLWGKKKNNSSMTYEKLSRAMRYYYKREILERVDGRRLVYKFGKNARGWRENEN
To be noted: protein: recombinant; tags: N-terminal GST; dsDNA, one strand shown. In a few lines:
as §1

Test [7] concerns the target SPI1 (Homo sapiens, UniProt P17947 1-270). To be noted: protein: recombinant; tags: N-terminal GST; dsDNA, one strand shown. In a few lines:
as §1

Test [8] concerns the target SPIB (Homo sapiens, UniProt Q01892 1-262). To be noted: protein: recombinant; tags: N-terminal GST; dsDNA, one strand shown. In a few lines:
as §1

Test [9] deals with T6, ELK3 (Homo sapiens, UniProt P41970 1-407).
T6 sequence: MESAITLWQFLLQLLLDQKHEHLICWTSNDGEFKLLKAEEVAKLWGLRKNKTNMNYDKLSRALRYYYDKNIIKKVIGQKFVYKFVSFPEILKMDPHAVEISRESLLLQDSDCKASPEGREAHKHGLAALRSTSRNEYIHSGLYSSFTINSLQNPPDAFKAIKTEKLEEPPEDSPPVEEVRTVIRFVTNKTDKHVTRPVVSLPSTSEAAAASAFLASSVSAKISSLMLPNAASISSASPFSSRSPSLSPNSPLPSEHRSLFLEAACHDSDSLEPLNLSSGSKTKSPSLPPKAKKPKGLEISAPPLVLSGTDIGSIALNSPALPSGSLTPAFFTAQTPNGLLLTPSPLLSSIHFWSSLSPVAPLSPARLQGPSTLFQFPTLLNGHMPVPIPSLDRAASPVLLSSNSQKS
To be noted: protein: recombinant; tags: N-terminal GST; dsDNA, one strand shown. In a few lines:
as §1

Test [10] has as its target T7, FEV (Homo sapiens, UniProt Q99581 1-238).
T7 sequence: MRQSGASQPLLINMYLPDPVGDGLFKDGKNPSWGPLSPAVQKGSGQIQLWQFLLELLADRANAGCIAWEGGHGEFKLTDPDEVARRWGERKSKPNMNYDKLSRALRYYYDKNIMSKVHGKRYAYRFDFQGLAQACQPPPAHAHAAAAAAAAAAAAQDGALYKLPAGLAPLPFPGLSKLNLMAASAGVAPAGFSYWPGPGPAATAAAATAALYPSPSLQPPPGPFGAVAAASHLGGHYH
To be noted: protein: recombinant; tags: N-terminal GST; dsDNA, one strand shown. In a few lines:
as §1

The target of test [11] is ETV5 (Homo sapiens, UniProt P41161 1-510). To be noted: protein: recombinant; tags: N-terminal GST; dsDNA, one strand shown. An outline of the steps:
as §1

The target in test [12] is HSF1 (Homo sapiens, UniProt Q00613 1-529). To be noted: protein: recombinant; tags: N-terminal GST; chain copies: 3; dsDNA, one strand shown. An outline of the steps:
as §1

Test [13] has as its target T8, SPIC (Homo sapiens, UniProt Q8N5J4 1-248).
T8 sequence: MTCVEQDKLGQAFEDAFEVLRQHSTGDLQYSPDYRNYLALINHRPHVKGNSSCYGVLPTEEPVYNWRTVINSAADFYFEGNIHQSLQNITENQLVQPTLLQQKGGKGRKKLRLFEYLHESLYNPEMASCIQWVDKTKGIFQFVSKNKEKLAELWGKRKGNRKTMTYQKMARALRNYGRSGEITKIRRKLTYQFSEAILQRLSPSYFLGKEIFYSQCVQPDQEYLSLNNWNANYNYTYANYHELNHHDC
To be noted: protein: recombinant; tags: N-terminal GST; dsDNA, one strand shown. An outline of the steps: as §1

In test [14] the target is ELF4 (Homo sapiens, UniProt Q99607 1-663). To be noted: protein: recombinant; tags: N-terminal GST; dsDNA, one strand shown. In a few lines: as §1
ELF4, sequence (Q99607 whole entry): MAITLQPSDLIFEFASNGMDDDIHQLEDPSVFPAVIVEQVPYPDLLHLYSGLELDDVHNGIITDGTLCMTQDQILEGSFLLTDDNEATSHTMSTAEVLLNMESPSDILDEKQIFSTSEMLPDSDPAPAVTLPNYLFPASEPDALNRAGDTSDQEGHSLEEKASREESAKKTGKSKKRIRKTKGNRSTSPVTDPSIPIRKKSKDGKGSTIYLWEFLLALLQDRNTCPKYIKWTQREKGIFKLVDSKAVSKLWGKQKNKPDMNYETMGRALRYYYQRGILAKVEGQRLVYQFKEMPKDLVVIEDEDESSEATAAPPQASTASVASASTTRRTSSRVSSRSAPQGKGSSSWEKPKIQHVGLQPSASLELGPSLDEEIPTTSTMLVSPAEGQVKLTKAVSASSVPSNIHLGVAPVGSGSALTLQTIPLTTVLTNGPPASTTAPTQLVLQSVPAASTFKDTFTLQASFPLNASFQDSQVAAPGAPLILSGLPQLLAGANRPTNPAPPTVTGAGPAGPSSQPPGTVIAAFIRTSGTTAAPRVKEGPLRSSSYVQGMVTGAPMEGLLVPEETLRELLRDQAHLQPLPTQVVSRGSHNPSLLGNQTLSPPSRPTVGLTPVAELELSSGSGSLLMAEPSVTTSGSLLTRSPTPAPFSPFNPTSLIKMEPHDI
Test [15] deals with T9, ELK4 (Homo sapiens, UniProt P28324-2 1-405).
T9 sequence: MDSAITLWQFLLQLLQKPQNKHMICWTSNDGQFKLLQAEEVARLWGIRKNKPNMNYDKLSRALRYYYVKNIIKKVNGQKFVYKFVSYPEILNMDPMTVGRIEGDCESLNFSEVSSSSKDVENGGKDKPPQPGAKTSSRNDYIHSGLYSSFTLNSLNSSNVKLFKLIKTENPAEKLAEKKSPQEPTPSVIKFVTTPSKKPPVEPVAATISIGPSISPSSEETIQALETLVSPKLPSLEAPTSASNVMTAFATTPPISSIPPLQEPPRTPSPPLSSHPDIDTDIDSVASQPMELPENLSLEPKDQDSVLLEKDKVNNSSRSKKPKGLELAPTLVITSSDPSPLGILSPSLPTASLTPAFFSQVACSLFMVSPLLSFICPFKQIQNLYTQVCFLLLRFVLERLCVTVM
To be noted: protein: recombinant; tags: N-terminal GST; dsDNA, one strand shown. An outline of the steps:
as §1

Test [16] has as its target T10, ETV2 (Homo sapiens, UniProt O00321 1-342).
T10 sequence: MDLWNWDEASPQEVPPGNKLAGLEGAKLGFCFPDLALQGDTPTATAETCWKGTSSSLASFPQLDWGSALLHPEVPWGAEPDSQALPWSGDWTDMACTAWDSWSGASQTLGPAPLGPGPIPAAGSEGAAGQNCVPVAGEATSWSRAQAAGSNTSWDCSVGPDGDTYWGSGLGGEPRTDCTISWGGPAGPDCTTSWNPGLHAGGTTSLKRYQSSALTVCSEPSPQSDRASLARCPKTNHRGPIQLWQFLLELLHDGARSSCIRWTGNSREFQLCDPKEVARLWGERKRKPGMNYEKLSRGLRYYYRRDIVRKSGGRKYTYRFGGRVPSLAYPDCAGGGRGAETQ
To be noted: protein: recombinant; tags: N-terminal GST; dsDNA, one strand shown. In a few lines: as §1

The target of test [17] is T11, ELF3 (Homo sapiens, UniProt P78545 1-371).
T11 sequence: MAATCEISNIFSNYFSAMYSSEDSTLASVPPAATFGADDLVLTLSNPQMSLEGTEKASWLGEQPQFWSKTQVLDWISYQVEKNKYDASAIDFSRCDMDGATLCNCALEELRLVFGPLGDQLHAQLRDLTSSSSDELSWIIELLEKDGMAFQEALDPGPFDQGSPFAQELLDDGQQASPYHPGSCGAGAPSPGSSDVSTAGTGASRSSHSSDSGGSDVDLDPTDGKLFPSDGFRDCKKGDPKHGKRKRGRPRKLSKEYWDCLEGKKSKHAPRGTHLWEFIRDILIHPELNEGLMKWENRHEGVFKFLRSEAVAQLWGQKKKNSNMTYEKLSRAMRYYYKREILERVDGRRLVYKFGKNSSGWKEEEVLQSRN
To be noted: protein: recombinant; tags: N-terminal GST; dsDNA, one strand shown. In a few lines:
as §1

In test [18] the target is CRX (Homo sapiens, UniProt O43186 1-299). To be noted: protein: recombinant; tags: N-terminal GST; dsDNA, one strand shown. In a few lines: as §1
CRX, sequence (O43186 whole entry): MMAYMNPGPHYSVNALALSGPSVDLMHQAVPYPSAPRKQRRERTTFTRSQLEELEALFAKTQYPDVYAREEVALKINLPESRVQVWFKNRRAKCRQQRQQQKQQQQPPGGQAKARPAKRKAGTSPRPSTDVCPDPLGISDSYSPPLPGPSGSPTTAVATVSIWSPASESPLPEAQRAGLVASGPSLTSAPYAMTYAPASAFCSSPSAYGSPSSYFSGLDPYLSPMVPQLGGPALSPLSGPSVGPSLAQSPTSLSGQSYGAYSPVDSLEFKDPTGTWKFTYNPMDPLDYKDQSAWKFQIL
The target in test [19] is ETV1 (Homo sapiens, UniProt P50549 1-477). To be noted: protein: recombinant; tags: N-terminal GST; dsDNA, one strand shown. In a few lines: as §1
ETV1, sequence (P50549 whole entry): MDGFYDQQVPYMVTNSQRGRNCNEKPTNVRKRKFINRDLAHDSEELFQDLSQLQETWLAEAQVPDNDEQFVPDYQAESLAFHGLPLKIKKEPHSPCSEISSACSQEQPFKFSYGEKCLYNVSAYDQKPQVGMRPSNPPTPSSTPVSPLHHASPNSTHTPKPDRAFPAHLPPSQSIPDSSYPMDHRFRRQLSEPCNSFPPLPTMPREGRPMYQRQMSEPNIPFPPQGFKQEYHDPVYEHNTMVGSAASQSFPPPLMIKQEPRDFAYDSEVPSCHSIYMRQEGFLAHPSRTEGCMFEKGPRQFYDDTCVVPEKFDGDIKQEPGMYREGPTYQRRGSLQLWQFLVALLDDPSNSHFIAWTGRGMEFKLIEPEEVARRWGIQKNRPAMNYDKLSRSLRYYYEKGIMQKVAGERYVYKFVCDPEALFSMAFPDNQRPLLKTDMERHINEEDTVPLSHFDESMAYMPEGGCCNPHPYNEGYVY

ETV5, sequence (P41161 whole entry): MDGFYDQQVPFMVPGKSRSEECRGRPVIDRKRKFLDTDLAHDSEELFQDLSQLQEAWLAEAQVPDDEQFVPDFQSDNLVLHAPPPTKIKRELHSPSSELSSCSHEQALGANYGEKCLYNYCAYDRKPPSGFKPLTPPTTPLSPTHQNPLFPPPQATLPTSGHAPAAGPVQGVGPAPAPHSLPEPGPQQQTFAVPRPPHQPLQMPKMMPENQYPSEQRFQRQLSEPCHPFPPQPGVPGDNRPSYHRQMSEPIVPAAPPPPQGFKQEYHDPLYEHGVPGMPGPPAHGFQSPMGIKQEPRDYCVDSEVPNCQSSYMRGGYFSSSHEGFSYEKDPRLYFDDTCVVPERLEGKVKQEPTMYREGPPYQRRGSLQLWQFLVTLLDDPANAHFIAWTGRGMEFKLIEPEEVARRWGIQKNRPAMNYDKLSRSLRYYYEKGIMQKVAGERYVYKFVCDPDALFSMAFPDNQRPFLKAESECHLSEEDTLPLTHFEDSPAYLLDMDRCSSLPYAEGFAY
HSF1, sequence (Q00613 whole entry): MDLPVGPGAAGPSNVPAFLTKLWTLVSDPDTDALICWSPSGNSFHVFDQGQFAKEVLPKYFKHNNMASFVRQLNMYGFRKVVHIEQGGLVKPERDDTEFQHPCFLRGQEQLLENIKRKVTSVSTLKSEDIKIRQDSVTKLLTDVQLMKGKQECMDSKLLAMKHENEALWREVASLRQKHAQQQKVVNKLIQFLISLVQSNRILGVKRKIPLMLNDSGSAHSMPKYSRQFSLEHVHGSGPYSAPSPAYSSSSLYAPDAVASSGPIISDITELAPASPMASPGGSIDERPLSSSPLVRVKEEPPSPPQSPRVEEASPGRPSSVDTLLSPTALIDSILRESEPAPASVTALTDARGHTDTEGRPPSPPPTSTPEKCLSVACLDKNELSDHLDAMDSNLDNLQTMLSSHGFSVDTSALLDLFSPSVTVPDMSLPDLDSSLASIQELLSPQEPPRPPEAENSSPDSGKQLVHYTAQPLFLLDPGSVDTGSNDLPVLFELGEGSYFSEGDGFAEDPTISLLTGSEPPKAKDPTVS
SPIB, sequence (Q01892 whole entry): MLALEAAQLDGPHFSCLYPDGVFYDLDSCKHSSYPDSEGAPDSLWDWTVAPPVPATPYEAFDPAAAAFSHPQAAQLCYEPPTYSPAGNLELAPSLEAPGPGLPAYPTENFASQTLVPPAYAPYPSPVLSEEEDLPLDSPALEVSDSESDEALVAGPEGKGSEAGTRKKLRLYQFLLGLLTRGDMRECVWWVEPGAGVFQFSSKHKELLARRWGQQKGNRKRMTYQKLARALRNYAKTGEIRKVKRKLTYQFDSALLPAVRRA

TTCATC: the binding signal was 1.36 fold enrichment (6-mer frequency, TF over GST control) in [1]; 1.28 fold enrichment (6-mer frequency, TF over GST control) in [2]; 1.29 fold enrichment (6-mer frequency, TF over GST control) in [3]; 1.22 fold enrichment (6-mer frequency, TF over GST control) in test [4]; 1.27 fold enrichment (6-mer frequency, TF over GST control) in [5]; 1.14 fold enrichment (6-mer frequency, TF over GST control) in [6]. The binding signal in test [7] was 1.27 fold enrichment (6-mer frequency, TF over GST control); in [8], 1.28 fold enrichment (6-mer frequency, TF over GST control); in test [9] it was 1.32 fold enrichment (6-mer frequency, TF over GST control); in [10], 1.21 fold enrichment (6-mer frequency, TF over GST control); in test [11], 1.28 fold enrichment (6-mer frequency, TF over GST control); in test [12] it was 1.29 fold enrichment (6-mer frequency, TF over GST control). Moreover, the binding signal in test [13] is 1.28 fold enrichment (6-mer frequency, TF over GST control); in test [14] it was 1.27 fold enrichment (6-mer frequency, TF over GST control); in test [15] it was 1.27 fold enrichment (6-mer frequency, TF over GST control); in [16] it was 1.25 fold enrichment (6-mer frequency, TF over GST control); in [17], 1.3 fold enrichment (6-mer frequency, TF over GST control); in test [18], 1.28 fold enrichment (6-mer frequency, TF over GST control). In addition, in [19], the binding signal was 1.25 fold enrichment (6-mer frequency, TF over GST control).

Source of the values: publication PMC7862700, “An all-to-all approach to the identification of sequence-specific readers for epigenetic DNA modifications on cytosine”.
